This is an account of results in PubChem BioAssay AID588350 (The Scripps Research Institute Molecular Screening Center, 2011).

The structures appear in SMILES notation. Among all 1,900 compounds or so, about 1,200 (63%) were called active.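 The calls were made as follows: active = mean activation above the mean of solvent-only control wells plus 3 SD (cut at about 22% in these data); inactive = the rest.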 The set was probably picked from earlier hits. Only a selection was taken, and actives are over-represented in it overall.

The nature of the assay: GAA30 FXN promoter activators, confirmation, counter-screen for GAA850 frataxin promoter activator project, cell-based, luminescence, HEK293, lucGAA30, triplicate (AID 588350).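 Also: counterscreen of GAA850 promoter hits where activity marks nonselective or luminescence artifacts.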 The note with it: HEK293 lucGAA30 FXN promoter luciferase, 24 h; at 6 µM; stronger effect = higher value. For orientation: Counterscreens check selectivity or assay interference.
Consider `CC(C)(C)c1ccc(OC(=O)N2CCCCC2)cc1`, for which the activation was 101% (active).
